In the supplement of paper PMC11732987, “Enantioselective OTUD7B fragment discovery through chemoproteomics screening and high-throughput optimisation” (Communications Chemistry, 2025):

Tests used:
Test in all cases: log2 ratio of Biotin-Ahx-Ub-VS probe labelling (fragment/DMSO); higher = less target engagement (more negative = stronger competition), active = hit call of the paper (q ≤ 0.05, log2 ratio ≤ -1)
Conditions in all cases: compound concentration: 200 uM; treatment time: 3 h
USP9X = USP9X (UniProt Q93008)
Method in brief: (§1)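 In triplicate, 495 µg of HEK293T lysate per sample was incubated with fragment at 200 µM or vehicle for 3 h. Biotin-Ahx-Ub-VS was then added to 0.5 µM final for 1 h, and labelled DUBs were captured with NeutrAvidin, digested with LysC and trypsin, and measured by diaPASEF LC-MS/MS. Data are average log2 fragment/vehicle ratios by unpaired t-test from global-median-normalised Spectronaut label-free quantities, restricted to proteins with ≥2 unique peptides.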

UniProt O00487 = biological target: UniProt O00487
Sequence of UniProt O00487 (O00487 whole entry): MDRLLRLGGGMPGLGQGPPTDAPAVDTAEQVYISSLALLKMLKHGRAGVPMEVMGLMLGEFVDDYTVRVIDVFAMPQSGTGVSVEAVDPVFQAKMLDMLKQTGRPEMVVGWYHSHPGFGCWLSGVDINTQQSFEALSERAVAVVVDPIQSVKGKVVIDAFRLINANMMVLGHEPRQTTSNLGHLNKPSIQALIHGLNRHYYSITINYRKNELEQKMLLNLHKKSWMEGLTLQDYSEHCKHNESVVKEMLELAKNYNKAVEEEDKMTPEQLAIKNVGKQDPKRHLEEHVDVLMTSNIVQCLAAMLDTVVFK
Method in brief: as §1

UniProt O00507 = biological target: UniProt O00507
Sequence of UniProt O00507 (O00507 whole entry): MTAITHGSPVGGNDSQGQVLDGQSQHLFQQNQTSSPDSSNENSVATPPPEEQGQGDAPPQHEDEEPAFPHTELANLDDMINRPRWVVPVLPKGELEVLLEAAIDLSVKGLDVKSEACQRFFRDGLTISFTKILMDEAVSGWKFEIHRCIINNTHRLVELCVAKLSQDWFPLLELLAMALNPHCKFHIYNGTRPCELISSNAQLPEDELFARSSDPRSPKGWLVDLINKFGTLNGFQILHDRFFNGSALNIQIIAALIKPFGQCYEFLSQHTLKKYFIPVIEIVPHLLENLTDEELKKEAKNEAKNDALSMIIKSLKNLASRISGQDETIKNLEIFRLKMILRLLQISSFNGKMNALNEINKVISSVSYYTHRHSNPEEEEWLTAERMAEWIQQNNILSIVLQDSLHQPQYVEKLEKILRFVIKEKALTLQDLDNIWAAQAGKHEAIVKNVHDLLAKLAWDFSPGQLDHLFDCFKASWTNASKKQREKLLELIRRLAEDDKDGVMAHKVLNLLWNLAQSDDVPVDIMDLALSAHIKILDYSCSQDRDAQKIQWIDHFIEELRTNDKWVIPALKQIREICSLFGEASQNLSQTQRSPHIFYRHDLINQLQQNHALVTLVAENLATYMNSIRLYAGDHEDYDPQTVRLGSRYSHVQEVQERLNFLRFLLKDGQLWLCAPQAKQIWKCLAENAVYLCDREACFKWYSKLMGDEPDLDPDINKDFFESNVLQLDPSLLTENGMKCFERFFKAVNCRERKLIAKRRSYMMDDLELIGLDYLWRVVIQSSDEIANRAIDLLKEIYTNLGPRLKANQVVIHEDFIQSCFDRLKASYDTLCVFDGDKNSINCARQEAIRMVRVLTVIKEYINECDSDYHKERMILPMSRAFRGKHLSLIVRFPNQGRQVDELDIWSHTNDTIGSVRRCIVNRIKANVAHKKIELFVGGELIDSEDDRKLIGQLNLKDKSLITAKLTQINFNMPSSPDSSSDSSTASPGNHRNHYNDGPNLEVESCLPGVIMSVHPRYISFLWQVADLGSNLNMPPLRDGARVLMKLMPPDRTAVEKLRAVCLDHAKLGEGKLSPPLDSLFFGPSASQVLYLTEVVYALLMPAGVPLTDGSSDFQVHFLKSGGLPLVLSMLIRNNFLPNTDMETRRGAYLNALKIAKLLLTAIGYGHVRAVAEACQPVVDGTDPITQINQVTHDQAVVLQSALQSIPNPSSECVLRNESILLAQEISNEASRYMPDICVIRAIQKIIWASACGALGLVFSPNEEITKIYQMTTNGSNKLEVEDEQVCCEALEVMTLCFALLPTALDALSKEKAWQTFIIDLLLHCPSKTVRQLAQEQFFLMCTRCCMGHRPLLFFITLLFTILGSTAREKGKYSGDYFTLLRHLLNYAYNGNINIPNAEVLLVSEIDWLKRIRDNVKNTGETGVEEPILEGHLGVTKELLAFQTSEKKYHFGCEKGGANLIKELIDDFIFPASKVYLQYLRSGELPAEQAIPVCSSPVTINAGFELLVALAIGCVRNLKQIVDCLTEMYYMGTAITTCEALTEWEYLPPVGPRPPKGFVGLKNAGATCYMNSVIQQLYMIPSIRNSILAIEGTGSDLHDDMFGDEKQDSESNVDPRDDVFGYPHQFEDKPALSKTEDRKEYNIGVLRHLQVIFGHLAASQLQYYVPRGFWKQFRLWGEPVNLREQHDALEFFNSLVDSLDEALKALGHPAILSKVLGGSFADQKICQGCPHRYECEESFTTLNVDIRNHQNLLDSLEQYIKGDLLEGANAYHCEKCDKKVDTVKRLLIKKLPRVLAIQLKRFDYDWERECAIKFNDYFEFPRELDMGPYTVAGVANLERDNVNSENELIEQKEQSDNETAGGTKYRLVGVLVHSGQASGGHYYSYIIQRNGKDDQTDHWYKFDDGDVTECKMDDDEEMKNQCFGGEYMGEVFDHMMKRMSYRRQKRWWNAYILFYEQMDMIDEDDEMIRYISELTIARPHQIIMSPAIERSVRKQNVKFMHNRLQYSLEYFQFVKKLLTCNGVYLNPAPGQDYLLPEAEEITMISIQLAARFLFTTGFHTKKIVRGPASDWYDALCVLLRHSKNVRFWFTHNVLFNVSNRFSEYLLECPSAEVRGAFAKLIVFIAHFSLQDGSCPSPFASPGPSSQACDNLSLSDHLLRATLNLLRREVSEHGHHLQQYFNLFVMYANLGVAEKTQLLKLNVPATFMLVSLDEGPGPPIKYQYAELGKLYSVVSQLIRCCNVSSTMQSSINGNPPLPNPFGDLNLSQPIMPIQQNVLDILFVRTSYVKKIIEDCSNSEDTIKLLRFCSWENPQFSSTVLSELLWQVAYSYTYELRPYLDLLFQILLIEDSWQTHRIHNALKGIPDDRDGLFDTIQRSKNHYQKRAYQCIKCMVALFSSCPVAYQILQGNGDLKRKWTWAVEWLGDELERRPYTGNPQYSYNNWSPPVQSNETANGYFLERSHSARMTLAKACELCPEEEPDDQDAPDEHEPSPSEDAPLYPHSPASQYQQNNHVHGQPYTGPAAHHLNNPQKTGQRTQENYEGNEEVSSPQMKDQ
Method in brief: as §1

UniProt P51784 = biological target: UniProt P51784
Sequence of UniProt P51784 (P51784 whole entry): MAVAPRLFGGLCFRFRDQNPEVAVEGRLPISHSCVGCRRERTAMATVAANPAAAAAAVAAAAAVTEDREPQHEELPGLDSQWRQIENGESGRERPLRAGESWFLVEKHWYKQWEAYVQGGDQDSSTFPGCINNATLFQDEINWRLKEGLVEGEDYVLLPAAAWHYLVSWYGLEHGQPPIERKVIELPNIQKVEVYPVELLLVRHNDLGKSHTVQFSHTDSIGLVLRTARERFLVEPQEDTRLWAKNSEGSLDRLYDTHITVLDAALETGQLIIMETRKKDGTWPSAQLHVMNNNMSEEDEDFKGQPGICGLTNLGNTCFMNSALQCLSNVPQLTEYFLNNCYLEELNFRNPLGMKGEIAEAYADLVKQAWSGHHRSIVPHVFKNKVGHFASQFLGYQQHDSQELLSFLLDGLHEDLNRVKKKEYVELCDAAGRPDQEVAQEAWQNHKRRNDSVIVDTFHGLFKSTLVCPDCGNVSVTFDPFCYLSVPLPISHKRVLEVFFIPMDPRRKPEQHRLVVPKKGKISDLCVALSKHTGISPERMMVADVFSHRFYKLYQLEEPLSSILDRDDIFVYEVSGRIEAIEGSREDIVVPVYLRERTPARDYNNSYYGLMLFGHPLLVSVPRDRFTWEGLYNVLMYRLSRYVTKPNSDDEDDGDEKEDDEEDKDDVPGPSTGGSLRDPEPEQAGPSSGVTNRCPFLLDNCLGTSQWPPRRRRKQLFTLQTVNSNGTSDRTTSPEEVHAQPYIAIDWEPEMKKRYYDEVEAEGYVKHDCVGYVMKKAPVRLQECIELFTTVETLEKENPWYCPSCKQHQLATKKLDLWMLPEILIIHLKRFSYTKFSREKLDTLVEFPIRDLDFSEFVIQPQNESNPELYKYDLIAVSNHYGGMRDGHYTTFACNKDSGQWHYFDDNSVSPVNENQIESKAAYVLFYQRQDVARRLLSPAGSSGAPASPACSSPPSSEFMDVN
Method in brief: as §1

UniProt Q5T2D3 = biological target: T1, UniProt Q5T2D3
T1 sequence (whole entry): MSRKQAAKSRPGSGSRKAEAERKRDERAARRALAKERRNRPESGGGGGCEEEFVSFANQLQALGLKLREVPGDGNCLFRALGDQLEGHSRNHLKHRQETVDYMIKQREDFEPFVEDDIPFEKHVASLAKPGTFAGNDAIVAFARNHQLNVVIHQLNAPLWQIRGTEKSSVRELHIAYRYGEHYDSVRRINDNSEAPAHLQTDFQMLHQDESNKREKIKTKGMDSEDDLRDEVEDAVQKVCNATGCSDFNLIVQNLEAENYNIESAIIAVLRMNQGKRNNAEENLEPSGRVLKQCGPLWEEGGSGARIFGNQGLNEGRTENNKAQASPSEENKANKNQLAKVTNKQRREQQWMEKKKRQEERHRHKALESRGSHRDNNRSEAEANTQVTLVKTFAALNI
Method in brief: as §1

UniProt Q8TE49 = biological target: T2, UniProt Q8TE49
T2 sequence (whole entry): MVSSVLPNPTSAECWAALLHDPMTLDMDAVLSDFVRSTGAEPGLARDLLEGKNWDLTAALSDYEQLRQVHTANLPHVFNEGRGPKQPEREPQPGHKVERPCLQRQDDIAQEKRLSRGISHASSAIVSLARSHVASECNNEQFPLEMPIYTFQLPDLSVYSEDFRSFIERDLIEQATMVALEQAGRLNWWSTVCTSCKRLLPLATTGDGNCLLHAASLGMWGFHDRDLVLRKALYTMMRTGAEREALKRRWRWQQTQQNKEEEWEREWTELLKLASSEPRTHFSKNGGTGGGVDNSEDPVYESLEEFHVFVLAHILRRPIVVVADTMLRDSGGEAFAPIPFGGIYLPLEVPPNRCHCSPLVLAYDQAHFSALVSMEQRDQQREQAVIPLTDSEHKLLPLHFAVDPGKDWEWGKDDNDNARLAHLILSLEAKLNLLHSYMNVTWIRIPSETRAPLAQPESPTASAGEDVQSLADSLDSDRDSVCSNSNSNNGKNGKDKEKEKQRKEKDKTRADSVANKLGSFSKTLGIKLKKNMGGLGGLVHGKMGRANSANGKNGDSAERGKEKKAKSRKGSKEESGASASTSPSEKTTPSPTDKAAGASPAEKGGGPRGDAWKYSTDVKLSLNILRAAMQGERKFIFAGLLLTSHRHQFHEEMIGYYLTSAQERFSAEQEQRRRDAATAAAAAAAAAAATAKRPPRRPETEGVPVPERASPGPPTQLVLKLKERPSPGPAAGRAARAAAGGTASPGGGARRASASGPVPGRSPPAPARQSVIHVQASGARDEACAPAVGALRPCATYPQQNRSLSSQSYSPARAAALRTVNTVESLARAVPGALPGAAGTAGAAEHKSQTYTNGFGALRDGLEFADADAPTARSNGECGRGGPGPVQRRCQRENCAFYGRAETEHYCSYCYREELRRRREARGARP
Method in brief: as §1

UniProt Q9P2H5 = biological target: T3, UniProt Q9P2H5
T3 sequence (whole entry): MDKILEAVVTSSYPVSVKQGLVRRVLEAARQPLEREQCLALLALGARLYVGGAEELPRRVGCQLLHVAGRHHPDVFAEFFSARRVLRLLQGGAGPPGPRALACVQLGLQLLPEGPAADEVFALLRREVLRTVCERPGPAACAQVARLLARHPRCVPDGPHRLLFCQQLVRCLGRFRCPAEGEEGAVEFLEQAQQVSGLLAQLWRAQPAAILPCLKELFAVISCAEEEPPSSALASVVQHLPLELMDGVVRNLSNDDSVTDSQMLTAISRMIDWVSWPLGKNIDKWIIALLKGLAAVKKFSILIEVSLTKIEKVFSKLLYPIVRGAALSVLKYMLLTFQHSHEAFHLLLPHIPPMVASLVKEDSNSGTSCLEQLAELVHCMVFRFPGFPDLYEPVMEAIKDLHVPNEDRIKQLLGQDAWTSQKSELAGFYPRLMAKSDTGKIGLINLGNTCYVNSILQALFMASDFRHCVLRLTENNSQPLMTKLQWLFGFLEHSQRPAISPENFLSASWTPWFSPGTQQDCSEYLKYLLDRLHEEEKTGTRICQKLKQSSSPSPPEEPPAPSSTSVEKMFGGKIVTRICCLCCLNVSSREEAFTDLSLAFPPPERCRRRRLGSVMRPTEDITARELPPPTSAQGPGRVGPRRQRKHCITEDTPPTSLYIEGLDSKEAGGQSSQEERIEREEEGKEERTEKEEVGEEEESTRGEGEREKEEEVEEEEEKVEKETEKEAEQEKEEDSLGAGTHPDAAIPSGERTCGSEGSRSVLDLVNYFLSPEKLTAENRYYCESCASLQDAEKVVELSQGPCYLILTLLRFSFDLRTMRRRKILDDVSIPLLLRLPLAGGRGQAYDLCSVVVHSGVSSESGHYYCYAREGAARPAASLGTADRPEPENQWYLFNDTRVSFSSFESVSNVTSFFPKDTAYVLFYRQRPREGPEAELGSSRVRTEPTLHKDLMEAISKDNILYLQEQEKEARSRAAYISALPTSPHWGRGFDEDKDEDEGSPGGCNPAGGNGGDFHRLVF
Method in brief: as §1

UniProt Q9UGI0 = biological target: T4, UniProt Q9UGI0
T4 sequence (whole entry): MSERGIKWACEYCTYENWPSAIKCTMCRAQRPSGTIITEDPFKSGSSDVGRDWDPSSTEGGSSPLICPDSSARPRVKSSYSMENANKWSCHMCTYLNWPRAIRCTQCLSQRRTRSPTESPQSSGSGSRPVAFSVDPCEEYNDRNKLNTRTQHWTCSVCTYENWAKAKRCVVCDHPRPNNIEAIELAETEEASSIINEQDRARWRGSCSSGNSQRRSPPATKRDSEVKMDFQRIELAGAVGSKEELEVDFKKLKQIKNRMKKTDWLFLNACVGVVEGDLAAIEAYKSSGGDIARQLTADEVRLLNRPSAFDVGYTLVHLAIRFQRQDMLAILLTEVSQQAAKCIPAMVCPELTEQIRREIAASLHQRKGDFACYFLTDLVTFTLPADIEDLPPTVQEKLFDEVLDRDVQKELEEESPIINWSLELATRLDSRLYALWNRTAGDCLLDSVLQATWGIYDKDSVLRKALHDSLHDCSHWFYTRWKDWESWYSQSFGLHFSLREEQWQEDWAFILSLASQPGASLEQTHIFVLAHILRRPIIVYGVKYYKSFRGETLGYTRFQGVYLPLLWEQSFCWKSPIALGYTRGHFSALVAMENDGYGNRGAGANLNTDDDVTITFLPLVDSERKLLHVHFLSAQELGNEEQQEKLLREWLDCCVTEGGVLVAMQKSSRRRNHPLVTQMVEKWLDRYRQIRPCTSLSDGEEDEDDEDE
Method in brief: as §1

YOD1 = biological target: T5, YOD1 (UniProt Q5VVQ6)
T5 sequence (whole entry): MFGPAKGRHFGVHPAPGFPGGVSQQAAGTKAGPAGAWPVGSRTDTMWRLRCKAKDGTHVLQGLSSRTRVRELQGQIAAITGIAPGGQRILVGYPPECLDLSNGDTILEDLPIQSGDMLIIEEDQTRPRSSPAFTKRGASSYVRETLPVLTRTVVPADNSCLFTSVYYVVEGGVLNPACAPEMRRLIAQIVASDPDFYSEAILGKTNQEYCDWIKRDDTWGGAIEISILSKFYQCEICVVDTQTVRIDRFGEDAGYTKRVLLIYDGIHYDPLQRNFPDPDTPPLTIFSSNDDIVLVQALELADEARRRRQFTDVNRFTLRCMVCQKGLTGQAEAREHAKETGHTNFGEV
Method in brief: as §1

Measured: log2 ratio of Biotin-Ahx-Ub-VS probe labelling

O=C(CCl)N1CCCCCC1c1ncon1 (centres undefined)
inactive: USP9X -0.226 | UniProt O00487 -0.0641 | UniProt O00507 -0.0474 | UniProt P51784 -0.00586 | UniProt Q5T2D3 -0.23 | UniProt Q8TE49 -0.401 | UniProt Q9P2H5 -0.21 | UniProt Q9UGI0 -0.661 | YOD1 0.022
